The target in experiment [1] is Lysosomal acid glucosylceramidase (Homo sapiens) (UniProt P04062). As to the kind of experiment: Glucocerebrosidase-p2 (AID 348; in the data active = potency below about 10 µM; also: potency is read from the fitted curve at half-maximal effect). The following applies: purified GBA, blue fluorogenic substrate, 40 min. Put shortly:
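Compounds titrated from 0.6 nM upwards against 0.2 nM enzyme in pH 5.9 citric acid/KH2PO4, taurocholate, tween-20; blue fluorogenic substrate 80 uM, 40 min room temperature, stopped and read Ex 365/Em 440 for AC50.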

Experiment [2] is described as follows: AP1 Signaling Pathway (AID 357).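 Also: ME-180 reporter cells stimulated with EGF at its EC50 level; % is scaled to controls: 0 for no effect and ±100 for the full control effect.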 The following applies: ME-180 AP-1-bla reporter, EGF-induced, beta-lactamase ratio, 5 h; at 7.69 µM (top of the series) unless noted. Put shortly:
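In this screen, ME-180 cells in Opti-MEM with 0.5% dialyzed FBS received EC50 EGF and compound titrations for 5 h. AP-1 reporter beta-lactamase was detected via CCF4 ratio, giving AC50 for positive and negative modulators.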

The target of experiment [3] is Cytochrome P450 1A2 (Homo sapiens) (UniProt P05177). The experiment in a line: p450-cyp1a2 (AID 410; calls by dose curve; also: potency is read from the fitted curve at half-maximal effect;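 as to activity change, negative = inhibition: -100% = full effect of reference inhibitor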). The following applies: recombinant CYP1A2, luciferin-ME demethylation, luminescence; series mostly up to 11.4 µM. The method in brief:
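Luminescent readout of luciferin formed from Luciferin-ME by human CYP1A2; data normalized against complete inhibition by 57 uM furafylline. Enzyme 20nM, substrate 100uM at Km, 100mM KPO4 buffer, 60 min reaction at room temperature.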

Experiment [4] in a line: NFAT Signaling Pathway (AID 444).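 Also: carbachol stimulus at about its EC50 of 1 µM final; % is scaled to controls: 0 for no effect and ±100 for the full control effect.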 The following applies: Jurkat NFAT-bla M1, carbachol, beta-lactamase ratio, 5 h; at 7.69 µM (top of the series) unless noted. Put shortly: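 Jurkat cells with NFAT-driven β-lactamase reporter and co-expressed M1 receptor, stimulated with carbachol (final 1 uM, ~EC50), compound titration, 5 h at 37 °C. CCF4 loaded 1 h at RT; 460/530 nm ratio gave %activity and AC50.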

Experiment [5] can be described thus: Stat Signaling Pathway (AID 446).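 Also: ME-180 cervical cancer cells given 40 pM IL-6 alongside compound; SIE-controlled beta-lactamase reporter measured as 460/530 nm FRET emission ratio; % is scaled to controls: 0 for no effect and ±100 for the full control effect.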 The following applies: ME-180 SIE beta-lactamase reporter, IL-6 stimulated, 5 h; at 7.69 µM (top of the series) unless noted. The method in brief: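 ME-180 SIE-bla cells; overnight plating; cpd + IL-6 40 pM, 5 h, 37 C; LiveBLAzer 2.5 h RT; 460/530 nm emission ratio. Normalized to 300 pM IL-6 and 125 nM JAK inhibitor controls.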

In experiment [6] the target is Glucocorticoid receptor (Homo sapiens) (UniProt P04150). As to the kind of experiment: GR-GFP Redistribution (AID 450;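 active = compounds whose dose series gives a full or clear partial fitted curve of increased nuclear translocation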; also: potency is read from the fitted curve at half-maximal effect). The following applies: U2OS GR-GFP nuclear translocation, laser cytometry, 2 h.
For experiment [7] the target is unchanged. As to the kind of experiment: GR-EFC Redistribution (AID 451; calls by dose curve; also: potency is read from the fitted curve at half-maximal effect). The following applies: CHO-K1 GR-EFC translocation, beta-gal luminescence, 2 h. The method in brief:
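CHO-K1 cells expressing nuclear EA and GR-ED fragments of b-gal; compounds titrated up to 46 uM final, 2 h at 37 C. GR nuclear translocation read as complemented b-gal luminescence after 1 h RT detection.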

Experiment [8] has as its target Mitogen-activated protein kinase 10 (Mus musculus) (UniProt Q61831). The experiment in a line: JNK3 AlphaScreen Assay (AID 530).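 Also: kinase came from lysate of stimulated human HepG2 cells; signal reports phosphorylation of biotinylated GST-cJun 1-79 at Ser73 with 10 µM ATP; % is scaled to controls: 0 for no effect and ±100 for the full control effect.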 The following applies: JNK3 lysate, c-Jun phosphorylation; series mostly up to 11.4 µM. Put shortly:
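Pre-activated (IL-1β/TNFα) JNK3 in HepG2 lysates phosphorylates biotin-GST-cJun(1-79), 10 uM ATP; anti-phospho-cJun(Ser73) AlphaScreen read at room temperature, pH 7.6 Tris buffer. Compounds pre-incubated 15 min as titrations.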

In experiment [9] the target is 3',5'-cyclic-AMP phosphodiesterase 4B (Homo sapiens) (UniProt Q07343). As to the kind of experiment: qHTS Assay for Inhibitors of PDE-IV (AID 607; active = well fitted activation curve with a large enough effect in the main read-out, with a control signal flat, not every such curve was filed as active; also: % of control where 0% means no effect). The following applies: HEK293 ACTOne CNG channel cells, membrane potential fluorescence; series mostly up to 22.9 µM. Put shortly: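 ACTOne HEK293 cells carry a modified cAMP-gated CNG channel and express endogenous PDE4; plated 1000 cells/well, compounds up to 22.9 uM final. Membrane-potential dye fluorescence (ex 535/em 590) was read; parental cells received 10 uM forskolin + 100 uM RO 20-1724.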
(In general: In qHTS, concentration-response curves come from the screen itself.)

The target in experiment [10] is Cytochrome P450 3A4 (Homo sapiens) (UniProt P08684). The experiment in a line: qHTS Assay for Activators of Cytochrome P450 3A4 (AID 885; active = well fitted activation curve with a large enough effect; also: nearly all actives have a fitted effect of over 65% in size). The conditions noted are these: recombinant CYP3A4, Luciferin-PPXE luminescence, 60 min; series mostly up to 11.4 µM. The method in brief:
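20nM CYP3A4 + 25uM Luciferin-PPXE (=KM), 200mM KPO4; cpd 10 min RT; NADPH regen, 60 min RT; stop w/ detection buffer, 20 min; luminescence. Normalized to 57 uM ketoconazole.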

Structures are written as SMILES. Values without a mark were called inactive. Inconclusive results are not listed. The source made the active and inactive calls. Unless noted, calls follow the shape of the dose curve; as a rule, active = well fitted curve in either direction with a large enough effect (not every such curve was filed as active); inconclusive = small, poorly fitted or top-dose-only effect, or another doubt; inactive = flat fitted curve, though single readings scatter.

3',5'-cyclic-AMP phosphodiesterase 4B (Homo sapiens), sequence (Q07343 whole entry, looked up): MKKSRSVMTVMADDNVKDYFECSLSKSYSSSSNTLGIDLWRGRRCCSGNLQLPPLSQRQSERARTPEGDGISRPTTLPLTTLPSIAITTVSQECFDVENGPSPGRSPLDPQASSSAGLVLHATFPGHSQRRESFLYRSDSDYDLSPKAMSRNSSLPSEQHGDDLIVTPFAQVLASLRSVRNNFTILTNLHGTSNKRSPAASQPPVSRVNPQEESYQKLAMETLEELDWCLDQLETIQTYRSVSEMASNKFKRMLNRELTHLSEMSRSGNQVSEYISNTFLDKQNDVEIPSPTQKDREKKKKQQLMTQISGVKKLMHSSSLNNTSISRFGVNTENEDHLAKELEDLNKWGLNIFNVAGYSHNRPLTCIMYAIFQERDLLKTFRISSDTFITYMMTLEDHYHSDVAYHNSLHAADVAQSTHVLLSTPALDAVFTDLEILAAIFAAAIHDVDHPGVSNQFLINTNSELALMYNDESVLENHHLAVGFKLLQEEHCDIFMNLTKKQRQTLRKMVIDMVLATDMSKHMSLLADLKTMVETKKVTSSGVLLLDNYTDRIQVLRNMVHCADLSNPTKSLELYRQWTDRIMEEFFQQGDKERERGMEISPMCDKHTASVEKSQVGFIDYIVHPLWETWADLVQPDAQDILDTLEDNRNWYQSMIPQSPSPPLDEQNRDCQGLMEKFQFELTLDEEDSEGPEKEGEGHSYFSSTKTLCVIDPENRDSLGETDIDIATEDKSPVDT
Cytochrome P450 1A2 (Homo sapiens), sequence (P05177 whole entry, looked up): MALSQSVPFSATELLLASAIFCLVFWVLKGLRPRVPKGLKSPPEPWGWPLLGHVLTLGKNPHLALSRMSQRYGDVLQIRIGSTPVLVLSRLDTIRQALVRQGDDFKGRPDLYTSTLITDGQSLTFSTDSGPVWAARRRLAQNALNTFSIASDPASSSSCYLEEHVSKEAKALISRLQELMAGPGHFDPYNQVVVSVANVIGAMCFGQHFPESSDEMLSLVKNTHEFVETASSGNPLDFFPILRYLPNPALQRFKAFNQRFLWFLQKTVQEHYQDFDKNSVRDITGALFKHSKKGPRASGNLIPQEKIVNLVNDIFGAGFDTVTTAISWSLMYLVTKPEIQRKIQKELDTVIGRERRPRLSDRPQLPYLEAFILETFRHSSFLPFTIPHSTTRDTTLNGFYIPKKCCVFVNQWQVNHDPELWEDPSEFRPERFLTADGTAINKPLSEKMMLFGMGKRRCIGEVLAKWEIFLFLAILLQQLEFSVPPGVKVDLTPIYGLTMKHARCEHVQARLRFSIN
Glucocorticoid receptor (Homo sapiens), sequence (P04150 whole entry, looked up): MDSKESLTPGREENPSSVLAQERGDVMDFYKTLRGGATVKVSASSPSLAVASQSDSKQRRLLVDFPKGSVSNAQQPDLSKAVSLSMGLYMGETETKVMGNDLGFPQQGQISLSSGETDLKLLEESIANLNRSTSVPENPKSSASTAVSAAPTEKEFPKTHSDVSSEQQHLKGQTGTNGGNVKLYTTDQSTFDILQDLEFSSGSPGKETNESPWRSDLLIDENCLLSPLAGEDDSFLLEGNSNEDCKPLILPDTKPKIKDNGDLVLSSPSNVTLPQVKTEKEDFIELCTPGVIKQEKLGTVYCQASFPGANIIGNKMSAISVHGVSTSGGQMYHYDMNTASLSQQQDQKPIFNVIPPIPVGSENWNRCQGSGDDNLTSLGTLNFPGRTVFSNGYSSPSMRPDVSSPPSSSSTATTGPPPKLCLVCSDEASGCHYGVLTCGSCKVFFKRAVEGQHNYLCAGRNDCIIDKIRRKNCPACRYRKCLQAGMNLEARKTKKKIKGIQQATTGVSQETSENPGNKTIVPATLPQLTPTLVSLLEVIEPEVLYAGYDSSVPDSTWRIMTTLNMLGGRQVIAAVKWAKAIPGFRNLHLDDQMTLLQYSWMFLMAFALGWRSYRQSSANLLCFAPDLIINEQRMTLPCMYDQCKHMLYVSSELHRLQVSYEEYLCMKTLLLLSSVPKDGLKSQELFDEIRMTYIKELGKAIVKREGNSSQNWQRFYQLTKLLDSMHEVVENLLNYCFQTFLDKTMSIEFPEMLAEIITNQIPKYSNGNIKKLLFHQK
Cytochrome P450 3A4 (Homo sapiens), sequence (P08684 whole entry, looked up): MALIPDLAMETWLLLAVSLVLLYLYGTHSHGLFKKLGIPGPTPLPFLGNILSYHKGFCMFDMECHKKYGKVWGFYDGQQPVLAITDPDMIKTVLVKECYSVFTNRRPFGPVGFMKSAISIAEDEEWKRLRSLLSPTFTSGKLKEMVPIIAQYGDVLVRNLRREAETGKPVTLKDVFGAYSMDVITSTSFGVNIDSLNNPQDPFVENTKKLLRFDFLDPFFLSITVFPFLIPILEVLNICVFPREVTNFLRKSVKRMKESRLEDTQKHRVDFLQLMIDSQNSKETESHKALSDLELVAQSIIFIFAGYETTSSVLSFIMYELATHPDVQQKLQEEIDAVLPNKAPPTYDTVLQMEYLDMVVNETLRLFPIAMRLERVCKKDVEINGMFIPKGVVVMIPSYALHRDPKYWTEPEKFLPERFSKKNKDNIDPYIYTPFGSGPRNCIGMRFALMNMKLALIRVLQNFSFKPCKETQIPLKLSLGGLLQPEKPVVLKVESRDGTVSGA
Lysosomal acid glucosylceramidase (Homo sapiens), sequence (P04062 whole entry, looked up): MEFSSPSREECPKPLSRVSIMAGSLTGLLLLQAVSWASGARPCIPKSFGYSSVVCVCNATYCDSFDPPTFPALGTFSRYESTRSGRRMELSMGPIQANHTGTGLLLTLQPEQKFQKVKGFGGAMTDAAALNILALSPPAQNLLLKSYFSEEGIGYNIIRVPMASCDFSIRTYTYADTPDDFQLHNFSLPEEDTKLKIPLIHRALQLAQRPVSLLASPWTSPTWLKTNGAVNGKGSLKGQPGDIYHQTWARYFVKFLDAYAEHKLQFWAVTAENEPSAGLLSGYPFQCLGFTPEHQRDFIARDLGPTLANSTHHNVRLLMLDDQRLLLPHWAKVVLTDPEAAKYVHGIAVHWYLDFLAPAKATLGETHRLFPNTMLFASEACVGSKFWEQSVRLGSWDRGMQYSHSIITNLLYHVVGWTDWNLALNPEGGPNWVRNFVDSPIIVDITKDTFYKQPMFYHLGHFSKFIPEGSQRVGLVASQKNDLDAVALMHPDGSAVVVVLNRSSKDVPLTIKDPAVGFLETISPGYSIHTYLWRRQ

On to `NS(=O)(=O)c1ccc(N=Nc2nc3[nH]c(=O)[nH]c(=O)c3[nH]2)cc1`, for which the figures for the Potency in experiment [1], in experiment [6] and in [7] were 8.51 µM (active), more than 46 µM and more than 9.22 µM, respectively. Further, the activity change, negative = inhibition in experiment [2] was -5.25%; in [4], 13.6%. Moreover, the Potency entry in experiment [3], in experiment [8], in experiment [9] and in experiment [10] was “inactive” each time. The activity, negative = inhibition in experiment [5] was 21.2%.

Consider `CCCCNc1nc(SC)nc2nc[nH]c12`, for which the Potency was more than 11.4 µM in experiment [1], 0.316 µM (active) in experiment [3], more than 46 µM in experiment [6] and more than 9.22 µM in experiment [7]. In addition, the activity change, negative = inhibition was 1.1% in experiment [2] and 9.44% in experiment [4]. Also, in experiment [5], the activity, negative = inhibition is -3.88%. Moreover, the Potency entry in experiment [8], in [9] and in [10] was “inactive” each time.

`CC1=NN(C(=O)c2ccncc2)C(=O)[C@@H]1N=Nc1ccc2ccccc2c1`: the Potency was more than 11.4 µM in experiment [1], 0.158 µM (active) in [3], more than 46 µM in [6] and more than 9.22 µM in experiment [7]. Moreover, the activity change, negative = inhibition is -15.6% in experiment [2] and 11.9% in experiment [4]. Besides, the activity, negative = inhibition in experiment [5] is -4.73%. For the same molecule, the Potency entry in experiment [8], in experiment [9] and in experiment [10] was “inactive” throughout.

Take `O=[N+]([O-])c1cc(Cl)cc2c1nc(NCCO)c1ccccc12`: the Potency in experiment [1] was more than 11.4 µM; in experiment [3] it was 0.02 µM (active); in experiment [6] it was more than 46 µM; in experiment [7], more than 9.22 µM. The activity change, negative = inhibition was -24% in [2] and 22.6% in experiment [4]. Also, in [5], the activity, negative = inhibition is -3.56%. Also, the Potency result in [8], in [9] and in experiment [10] was “inactive” throughout.

With `N#CCCSC(=S)[C@H]1CCCC1=N`, the Potency is more than 11.4 µM in experiment [1], 3.16 µM (active) in experiment [3], more than 46 µM in [6] and more than 9.22 µM in [7]. In addition, the activity change, negative = inhibition in [2] was 13.5%; in experiment [4] it was -9.46%. Further, the activity, negative = inhibition in experiment [5] is -9.66%. In addition, the Potency entry in experiment [8], in experiment [9] and in experiment [10] was “inactive” each time.

With `CC(C)C[C@@H](N)C(=O)Nc1ccc2ccccc2c1`, the Potency was more than 11.4 µM in experiment [1], 1.58 µM (active) in experiment [3], more than 46 µM in [6] and more than 9.22 µM in experiment [7]. Besides, the activity change, negative = inhibition in [2] is 9.25%; in [4], 8.34%. The activity, negative = inhibition in experiment [5] is -2.09%. The Potency entry in experiment [8], in [9] and in experiment [10] was “inactive” in each case.

Regarding `C[C@@H]1Oc2ccc(C(=O)C[C@@H](C(=O)O)c3ccc4c(c3)OCO4)cc2O1`, the Potency in [1] is more than 11.4 µM; in [3], 0.794 µM (active); in experiment [6], more than 46 µM; in experiment [7] it was more than 9.22 µM. For the same molecule, the activity change, negative = inhibition in experiment [2] was 1.87%; in experiment [4], -10.8%. In addition, in experiment [5], the activity, negative = inhibition is -5.57%. The Potency result in [8], in [9] and in experiment [10] was “inactive” each time.

Turning to `CC(C)c1ccccc1S(=O)c1ccccc1C(C)(C)O` (stereo not given), the figures for the Potency in experiment [1], in experiment [6] and in [7] were more than 11.4 µM, more than 46 µM and more than 9.22 µM, respectively. Further, the activity change, negative = inhibition is -11.8% in experiment [2], -10.7% [at 2.29 µM] in [3] and 20.3% in experiment [4]. Besides, the activity, negative = inhibition in [5] is 2.89%. In addition, the Potency entry in [8], in experiment [9] and in experiment [10] was “inactive” in each case.

In the case of `Cc1ccc2nc(CC(=O)c3ccc4ccccc4c3)c(=O)[nH]c2c1`, the Potency in [1] is more than 11.4 µM; in experiment [3], 2 µM (active); in [6], more than 46 µM; in experiment [7], more than 9.22 µM. Also, the activity change, negative = inhibition in experiment [2] is 6.36%; in experiment [4] it was -17.8%. Moreover, in experiment [5], the activity, negative = inhibition is 12.1%. In addition, the Potency result in experiment [8], in [9] and in [10] was “inactive” in each case.

`OCCNc1ncnc2nc[nH]c12`: the values for the Potency in experiment [1], in experiment [6] and in experiment [7] were more than 11.4 µM, more than 46 µM and more than 9.22 µM, respectively. Further, the values for the activity change, negative = inhibition in experiment [2] and in [4] were 7.92% and 9%, respectively. Moreover, the Potency result in experiment [3], in experiment [8], in [9] and in experiment [10] was “inactive” throughout. For the same molecule, the activity, negative = inhibition in experiment [5] was 2.92%.

Regarding `Cc1nc2cnc(Oc3cccc(Cl)c3)nc2n(C[C@H]2CCCO2)c1=O`, the Potency in [1] was more than 11.4 µM; in experiment [3], 7.94 µM (active); in [6], more than 9.22 µM; in [7] it was more than 46 µM. Besides, the activity change, negative = inhibition in experiment [2] was -15.8%; in experiment [4] it was -3.55%. Also, in experiment [5], the activity, negative = inhibition was -6.17%. The Potency entry in [8], in experiment [9] and in experiment [10] was “inactive” each time.

Consider `NCCNS(=O)(=O)c1ccc(N)cc1`, for which the Potency was more than 11.4 µM in experiment [1], more than 46 µM in experiment [6] and more than 9.22 µM in [7]. In addition, the activity change, negative = inhibition is 3.42% in experiment [2] and -2.06% in [4]. In addition, the Potency result in experiment [3], in experiment [8], in experiment [9] and in experiment [10] was “inactive” throughout. Moreover, in experiment [5], the activity, negative = inhibition is 3.19%.

Turning to `O=[N+]([O-])c1ccc(Nc2nc3ccccc3s2)cc1`, the values for the Potency in experiment [1], in [6] and in experiment [7] were more than 11.4 µM, more than 46 µM and more than 9.22 µM, respectively. For the same molecule, the activity change, negative = inhibition in experiment [2] is 18.2%; in [4], -2.36%. Also, the Potency entry in [3], in [8], in experiment [9] and in experiment [10] was “inactive” in each case. In experiment [5], the activity, negative = inhibition was 0.26%.

As for `Cc1cnc2cc(Cl)ccc2c1SCC(=O)O`, the Potency was more than 11.4 µM in [1], more than 46 µM in experiment [6] and more than 9.22 µM in experiment [7]. Further, the activity change, negative = inhibition in experiment [2] is -8.88%; in experiment [3] it was -2.3% [at 2.29 µM]; in [4], -0.25%. For the same molecule, the activity, negative = inhibition in [5] is -11.6%. Further, the Potency result in experiment [8], in experiment [9] and in experiment [10] was “inactive” in each case.

Values taken from PubChem BioAssay (NCATS).
